In all, about 2,100 compounds went through this assay and about 180 (8.6%) showed an effect of 50% or more. Many of the other results were omitted from the sample, so strong results are more common in it than they were.
The compounds below were run on MOLM1 and UCSD/AML1 (averaged) (assay: cell viability relative to DMSO control (POC); higher = less growth inhibition). Details: 1 µM; 72 h.
Procedure: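 Primary viability screen in the 3q26 EVI1-high AML cell lines MOLM1 and UCSD/AML1 (1.5e3 cells/well, 384-well), compounds at 1 uM for 72 h. ATP CellTiter-Glo read-out given as percent of viable cells over DMSO control (POC), averaged over duplicates. DMSO was the negative control and 5 uM etoposide the positive control. This mapping covers the MicroSource Spectrum and Selleck anticancer libraries (drug names).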
For `CC(=O)[O][Hg][c]1ccccc1`, the cell viability was 1.17%. Work on `COc1cc([C@@H]2c3cc4c(cc3[C@H](O)[C@H]3COC(=O)[C@@H]23)OCO4)cc(OC)c1OC` yielded a cell viability of 12.3%. `COc1cc2c(cc1OC)[C@@H]1C(=O)c3ccc4c(c3O[C@@H]1CO2)CC(C(C)C)O4` (stereo partly drawn) gave a cell viability of 77.8%. `CC(C)c1ccc2c(c1O)CC[C@H]1C3=C(CC[C@]21C)C(=O)OC3` showed a cell viability of 89.3%. For `C=CCC1(C(C)CCC)C(=O)NC(=S)NC1=O` (stereo not drawn), the cell viability was 89.9%. Compound `CCCCCCCCCc1ccc(O)cc1` has a cell viability of 105%. `O=c1[nH]c2ccccc2n1C1CCN(CCCC(c2ccc(F)cc2)c2ccc(F)cc2)CC1` gave a cell viability of 94.7%. Compound `CC(C)c1cc2c(c(O)c1O)[C@@]1(C(=O)O)CCCC(C)(C)[C@@H]1CC2` has a cell viability of 107%. Work on `CC(C)(N)Cc1ccccc1` yielded a cell viability of 110%. `CNC(Cc1c[nH]c2ccccc12)C(=O)O` (stereo not drawn) showed a cell viability of 102%. `Cc1nccc2c1[nH]c1cc(O)ccc12` showed a cell viability of 81%. Compound `CC(C)=CCC[C@]1(C)C=Cc2c(O)c3c(c(CC=C(C)C)c2O1)O[C@]12C(=C[C@@H]4C[C@H]1C(C)(C)O[C@@]2(C/C=C(/C)C(=O)O)C4=O)C3=O` has a cell viability of 1.06%. Compound `COP(=S)(OC)Oc1ccc(Sc2ccc(OP(=S)(OC)OC)cc2)cc1` has a cell viability of 101%. `CC1(C)C(=O)C=C[C@]2(C)[C@H]3CC[C@@]4(C)[C@H](c5ccoc5)OC(=O)[C@H]5O[C@]54[C@]3(C)[C@H](O)C[C@@H]12` showed a cell viability of 98.3%. For `CC(=O)OC1CCC23C(=O)OC45CCC(C6=CC(=O)OC6)C4(C)CCC2C5CCC3(O)C1` (stereo not drawn), the cell viability was 5.23%. In the case of `COC[C@]12CN(C=O)[C@@H]3[C@@H]4[C@H](OC)[C@H]1[C@@]3([C@@H](OC)C[C@H]2O)[C@@H]1C[C@@]2(O)[C@H](OC(=O)c3ccccc3)[C@@H]1[C@]4(OC(C)=O)[C@@H](O)[C@@H]2OC`, the cell viability is reported as 111%. With `c1ccc(/N=N/c2ccccc2)cc1` the cell viability was 96.4%. Compound `COc1cc(OC)c2c(c1)O[C@H](c1ccc(OC)c(OC)c1)[C@@H](O)C2` has a cell viability of 100%. `COc1cc([C@@H]2c3cc4c(cc3[C@H](OC(C)=O)[C@H]3COC(=O)[C@@H]23)OCO4)cc(OC)c1OC` showed a cell viability of 34.9%. `COc1c2c(cc3c1OCO3)CCN(C)C2` showed a cell viability of 119%. `C=C(C)[C@H]1Cc2c(ccc3c2O[C@@H]2COc4cc(OC)c(OC)cc4[C@@H]2C3=O)O1` was tested, and the cell viability was 26.4%. Work on `COc1ccc2c(c1OC)C(=O)O[C@@H]2[C@H]1c2cc3c(cc2CCN1C)OCO3` yielded a cell viability of 88%. `Nc1ncn[nH]1` gave a cell viability of 109%. Work on `C=C(C)c1cc2cc(C(C)=O)c(O)cc2o1` yielded a cell viability of 104%. `CN[C@@H]1[C@@H](O)[C@@H](O[C@@H]2[C@@H](O)[C@H](O[C@H]3O[C@H]([C@@H](C)O)[C@@H](O)[C@H](O)[C@H]3N)[C@@H](N)C[C@H]2N)OC[C@]1(C)O` showed a cell viability of 92%. Work on `CC[C@@]1(O)C(=O)OCc2c1cc1n(c2=O)Cc2cc3ccccc3nc2-1` yielded a cell viability of 1.42%. Compound `CC(=O)O[C@@H]1C[C@H]2C(C)(C)C(=O)C=C[C@]2(C)[C@H]2CC[C@]3(C)C(=CC(=O)O[C@H]3c3ccoc3)[C@@]21C` has a cell viability of 75.1%. Compound `CNC(C)C(O)c1ccccc1` (stereo not drawn) has a cell viability of 96.1%. With `COc1cc2c(cc1-c1cc3cc4ccoc4cc3oc1=O)OCO2` the cell viability was 99.4%. With `CC[C@@H](C)C(=O)O[C@H]1[C@H](O)[C@H]2[C@@H](CN3C[C@@H](C)CC[C@H]3[C@@]2(C)O)[C@@H]2C[C@]34O[C@]5(O)[C@@H](OC(=O)[C@@](C)(O)CC)CC[C@@]3(C)[C@@H]5[C@@H](OC(C)=O)[C@@H](OC(C)=O)[C@H]4[C@@]21O` the cell viability was 89.1%. In the case of `CSc1nc(NC(C)C)nc(NC(C)C)n1`, the cell viability is reported as 102%. `O=C1C(Cl)=C(Cl)C(=O)C(Cl)=C1Cl` was tested, and the cell viability was 114%. `CO[C@H]1C[C@H](O[C@H]2CC[C@]3(C=O)[C@H]4CC[C@]5(C)[C@@H](C6=CC(=O)OC6)CC[C@]5(O)[C@@H]4CC[C@]3(O)C2)O[C@H](C)[C@H]1O` showed a cell viability of 3.81%. With `COc1cc2c(c(OC)c1OC)-c1ccc(OC)c(=O)cc1[C@@H](NC(C)=O)CC2` the cell viability was 6.75%. `CN1CCc2cc3c(cc2C1O)OCO3` (stereo not drawn) gave a cell viability of 102%. Compound `COc1cc2c(cc1OC)[C@H](C)NCC2` has a cell viability of 94.2%. With `COC(=O)C(c1ccccc1)C1CCCCN1` (stereo not drawn) the cell viability was 89.3%. `COc1cc2c(cc1O)CCN[C@@H]2C` showed a cell viability of 112%. In the case of `O=C(O)Cc1cnc[nH]1`, the cell viability is reported as 101%. `O=P1(NCCCl)OCCCN1CCCl` (stereo not drawn) was tested, and the cell viability was 105%. `CO[C@H]1[C@H](O)[C@H](O[C@H]2CC[C@@]3(C=O)[C@H](CC[C@@H]4[C@@H]3CC[C@]3(C)[C@@H](C5=CC(=O)OC5)CC[C@]43O)C2)O[C@@H](C)[C@@H]1O` showed a cell viability of 1.75%. `O=C1CN=C(c2ccccc2Cl)c2cc([N+](=O)[O-])ccc2N1` gave a cell viability of 87%. Compound `CC1=C2C(=CO[C@H](C)[C@H]2C)C(O)=C(C(=O)O)C1=O` has a cell viability of 104%. Work on `CC(=O)O[C@H]1C[C@H](O[C@H]2[C@@H](O)C[C@H](O[C@H]3[C@@H](O)C[C@H](O[C@H]4CC[C@@]5(C)[C@H](CC[C@@H]6[C@@H]5C[C@@H](O)[C@]5(C)[C@@H](C7=CC(=O)OC7)CC[C@]65O)C4)O[C@@H]3C)O[C@@H]2C)O[C@H](C)[C@H]1O[C@@H]1O[C@H](CO)[C@@H](O)[C@H](O)[C@H]1O` yielded a cell viability of 3.89%. For `CCSCC[C@H](N)C(=O)O`, the cell viability was 99.2%. In the case of `CC[C@@]1(O)C[C@H](O[C@H]2C[C@H](N(C)C)[C@H](O)[C@H](C)O2)c2c(cc3c(c2O)C(=O)c2c(O)cccc2C3=O)[C@H]1C(=O)OC`, the cell viability is reported as 38.5%. Compound `COc1ccc(C[C@H]2NC[C@H](O)[C@H]2OC(C)=O)cc1` has a cell viability of 3.59%. Work on `C[C@@H](N)[C@@H](O)c1ccccc1` yielded a cell viability of 106%. For `O=C1C=C2C(=CCOC2O)O1` (stereo not drawn), the cell viability was 1.61%. With `COc1cc([C@@H]2c3cc4c(cc3[C@H](OC(C)=O)[C@H]3COC(=O)[C@H]23)OCO4)cc(OC)c1OC` the cell viability was 6.04%. `CC(C)C[C@H]1C(=O)N2CCC[C@H]2[C@]2(O)O[C@](NC(=O)[C@@H]3C=C4c5cccc6[nH]c(Br)c(c56)C[C@H]4N(C)C3)(C(C)C)C(=O)N12` was tested, and the cell viability was 108%. In the case of `C[C@]12CCC(=O)C[C@@H]1CC[C@@H]1[C@@H]2CC[C@]2(C)C(=O)CC[C@@H]12` [5alpha-ANDROSTAN-3,17-DIONE], the cell viability is reported as 101%. For `CC1=C(O)C(=O)C=C2C1=CC=C1[C@@]2(C)CC[C@@]2(C)[C@@H]3C[C@](C)(C(=O)O)CC[C@]3(C)CC[C@]12C`, the cell viability was 30.1%. With `C=C[C@H]1CN2CC[C@H]1C[C@@H]2[C@@H](O)c1ccnc2ccccc12` the cell viability was 113%. `C[CH2][Hg][S]c1ccccc1C(=O)[O-].[Na+]` gave a cell viability of 99.6%. Compound `CC(C)CCCC1(C)C=Cc2c(O)c3c(c(CCC(C)C)c2O1)OC12C(CC4CC1C(C)(C)OC2(CCC(C)C(=O)O)C4O)C3=O` (stereo not drawn) has a cell viability of 106%. `O=P1(NCCCl)OCCCN1CCCl` (stereo not drawn) [Ifosfamide] showed a cell viability of 105%. For `C[N+]12CC[C@@]34c5ccccc5N5C(=O)C[C@@H]6OCC=C(C1)[C@H](C[C@@H]32)[C@@H]6[C@H]54` (stereo partly drawn), the cell viability was 102%. `C[C@H]1C(=O)O[C@@H]2CCN3CC=C(COC(=O)[C@](C)(O)[C@]1(C)O)[C@H]23` showed a cell viability of 103%. With `C=C(C)[C@H]1Cc2c(ccc3c(=O)c4c(oc23)COc2cc(OC)c(OC)cc2-4)O1` the cell viability was 106%. Work on `CC1(C)C2C[C@@H](O)[C@]3(C)C(CC[C@@]4(C)[C@H](c5ccoc5)OC(=O)[C@H]5O[C@]543)[C@@]2(C)[C@@H](O)C[C@H]1O` (stereo partly drawn) yielded a cell viability of 106%. With `CC(C)=CCCC1(C)C=Cc2c(O)c3c(c(CC=C(C)C)c2O1)OC12C(=CC4CC1C(C)(C)OC2(C/C=C(/C)C(=O)O)C4O)C3=O` (stereo not drawn) the cell viability was 99.7%. With `CC[C@@]1(O)C[C@H](O)c2c(cc3c(c2O)C(=O)c2c(O)ccc(O)c2C3=O)[C@H]1C(=O)OC` the cell viability was 99.6%. `C=CCc1ccc(OC)cc1` gave a cell viability of 107%. With `CCCCCCCCCCCCCCCC[n+]1ccccc1` the cell viability was 62.3%. For `O=C(O)CCC1NCC2CC1CN1CCCCC21` (stereo not drawn), the cell viability was 93.6%. `CCC12C=CCN3CC[C@@]4(c5ccc(OC)cc5N(C)[C@H]4[C@@](O)(C(=O)OC)[C@@H]1OC(C)=O)[C@@H]32` (stereo partly drawn) was tested, and the cell viability was 94%. `O=C([O-])c1ccccc1-c1c2cc(Br)c(=O)cc-2oc2[c]([Hg+])c([O-])c(Br)cc12.[Na+].[Na+].[OH-]` showed a cell viability of 87.1%. In the case of `CCC(C)C(=O)O[C@@H]1C[C@@]2(C)[C@H](c3ccoc3)OC(=O)CC23OC2(C)O[C@]14[C@]1(C)[C@@H](CC(=O)OC)C5(C)CC1(O)[C@](O)(C5OC(=O)C1(C)OC1C)[C@@H](OC(C)=O)[C@]34O2` (stereo partly drawn), the cell viability is reported as 95.6%. For `O=C(O)CC[N+](=O)[O-]` [BOVINOCIDIN (3-nitropropionic acid)], the cell viability was 94.6%. `COC(=O)C1=CCCN(C)C1` showed a cell viability of 98.5%. Work on `CC[C@@H](CO)NC(=O)[C@@H]1C=C2c3cccc4[nH]cc(c34)C[C@H]2N(C)C1` yielded a cell viability of 98%. Work on `C=C[C@H]1CN2CC[C@H]1C[C@H]2[C@H](OC(=O)OCC)c1ccnc2ccc(OC)cc12` yielded a cell viability of 98.5%.

From the supplement of paper PMC11150407
